VACV mCherry inh – inhibitors of vaccinia virus infection (mCherry reporter signal). Vaccinia virus mCherry reporter infection, fluorescence. 310,000 compounds, 0.63% hits. Potency, µM (doses to about 36.5 µM), most hits filed as inhibitors; calls by dose curve; tested in A549 cells; also: nearly all actives have a fitted effect of over 35% in size
AMA1 RON2 block – inhibitors of Plasmodium falciparum AMA1-RON2 interaction; AlphaScreen AMA1-biotinylated RON2 peptide binding; Potency, µM (titrated, usually from 58.2 µM), most hits filed as inhibitors; 360,000 compounds, 0.2% hits; AID 720542; also: nearly all actives have a fitted effect of over 45% in size
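AMA1 (3D7) with his tag at 25 nM final met compounds first, then biotinylated RON2 peptide at 25 nM; detection used donor plus acceptor beads, 10 µg/mL apiece, read by AlphaScreen after 30 min at room temperature.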
Pf growth 48h – inhibits P. falciparum growth in the first generation, 48 h | P. falciparum luciferase growth in erythrocytes, 48 h | Potency, µM (top dose mostly 28.7 µM), usual class: inhibitors | 310,000 compounds, 5.9% hits
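Luminescence readout; reporter = integrated firefly luciferase in P. falciparum. RBC culture at 2% hematocrit, 0.1% parasitemia final, 37 C/5% CO2; decreased signal taken as growth inhibition.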
Pf growth 96h – P. falciparum growth inhibition at 96 hour, primary screen for plastid delayed-death inhibitors; P. falciparum luciferase reporter growth, 96 h; Potency, µM (highest dose often 28.7 µM), usual class: inhibitors; 320,000 compounds, 6.9% hits; AID 504834
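Compounds incubated with erythrocytes infected by luciferase-expressing P. falciparum (2% hematocrit, 0.05% parasitemia final) for 96 hours, 37 C in 5% CO2. Growth inhibition scored as decreased luciferase luminescence.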
Vaccinia Venus – inhibitors of vaccinia virus (Venus reporter); Potency, µM (top dose mostly 36.5 µM), actives largely listed as inhibitors; Vaccinia virus Venus reporter expression, fluorescence; AID 720580; 330,000 compounds, 0.46% hits; calls by dose curve; tested in A549 cells; also: nearly all actives have a fitted effect of over 30% in size
Numbers stand for hits; n = inactive; u = inconclusive; x = not tested or not shown; [ ] = another dose, or the depositor's remark. Shown are actives, neighbours in structure and some others; about 8.7% of the full set was active somewhere. Unless noted, calls follow the shape of the dose curve; as a rule, active = well fitted curve in the direction sought with a large enough effect; inconclusive = small, poorly fitted or top-dose-only effect, or another doubt; inactive = no such curve, though single readings can be large; an effect the other way counts as inactive or inconclusive.

SMILES	VACV mCherry inh	AMA1 RON2 block	Pf growth 48h	Pf growth 96h	Vaccinia Venus
Cc1cnc(NC(=O)Cc2ccc(S(=O)(=O)N3CCOCC3)s2)s1	n	n	x	x	n
COc1ccc(C(=O)CSc2nnc(-c3ccco3)c(-c3ccco3)n2)cc1	x	n	n	1.5µM	x
Cc1ccc(NC(NC(=O)c2cccnc2)C(Cl)(Cl)Cl)cc1 (stereo not given)	n	n	n	13µM	n
COc1ccc(N2CCN(C(=O)c3cn(Cc4ccccc4)nc3-c3cccnc3)CC2)cc1	x	n	u	10µM	x
CCCCC(=O)NC(=S)Nc1ccccc1N1CCCCC1	n	n	u	u	n
COc1ccc(NC(=O)NCCn2nnc3cc(S(=O)(=O)N(C)C)ccc32)cc1	n	x	x	x	n
O=C(NC1CCCCC1)C(c1ccc2ncccc2c1)N(Cc1ccco1)C(=O)c1ccc2c(c1)OCCO2 (stereo not given)	x	n	5.2µM	2.6µM	x
O=C(NCc1ccc(Cl)cc1)C1CCN(S(=O)(=O)Cc2ccccc2)CC1	n	x	x	x	n
COc1ccc(C2c3[nH]c4ccccc4c3CCN2CCCn2cccn2)c(C)c1C (stereo not given)	n	u	u	11.7µM	n
CCOc1cccc(C2c3c(oc4ccc(F)cc4c3=O)C(=O)N2CCOC)c1 (stereo not given)	n	x	x	x	n
Cc1cc(C)c(S(=O)(=O)n2ccc(-c3ccc(OCCN(C)c4ccccn4)cc3)n2)c(C)c1	n	n	1.85µM	7.38µM	n
COc1ccc(CN2C3CCCC2CC(NC(=O)/C=C/c2ccccc2)C3)cc1 (stereo not given)	n	n	u	n	n
O=S(=O)(O)c1cccc(N=Nc2c(O)ccc3ccccc23)c1	x	n	u	10µM	x
CC1CCN(C(c2cccs2)c2nnnn2Cc2ccccc2)CC1 (stereo not given)	n	n	x	2.6µM	n
O=C(COc1ccccc1C(=O)OCC(=O)Nc1cccc2ccccc12)Nc1ccc(Br)cc1	n	x	x	x	n
CCCC(=O)NC(=S)Nc1ccccc1N1CCOCC1	n	n[2.32 µM]	n	10µM	n
Nc1cccc(Nc2nc(OC(C(F)(F)F)C(F)(F)F)nc(OC(C(F)(F)F)C(F)(F)F)n2)c1	n[1.46 µM]	n	u	u	28µM
Cc1ccc(/C=N/Nc2ccnc3cc(Cl)ccc23)c(C)c1	x	n	0.208µM	u	x
CCOc1ccc(CCNC(=O)c2nn(C)c3c2CSc2ccc(C)cc2-3)cc1OCC	u	x	x	x	n
CN(C)N=C1c2cc(S(=O)(=O)N(C)C)ccc2-c2ccc(S(=O)(=O)N(C)C)cc21	x	n	13.1µM	11.7µM	x
NC(N)=NN=C1CCCCCCCCCCC1	n	n	10.4µM	3.7µM	n
CCCc1cc(=O)oc2cc(OCC(=O)N3CCN(Cc4ccc5c(c4)OCO5)CC3)ccc12	x	n	u	12µM	x
O=C(CSc1nc2c([nH]c3ccccc32)c(=O)n1-c1ccccc1)N1CCCCC1	n	x	x	x	n
CCCCOc1ccc(CNC(=O)CN2CCSc3ccccc32)cc1	n	x	x	x	n
Cc1oc(-c2cccc(NC(=O)C3CCCN(C)C3)c2)nc1CNC(=O)c1coc2c1C(=O)CCC2 (stereo not given)	n	x	x	x	n
SMILES	VACV mCherry inh	AMA1 RON2 block	Pf growth 48h	Pf growth 96h	Vaccinia Venus
COc1cccc(NC(=O)CSc2nccn2Cc2ccc3c(c2)OCO3)c1	n	x	x	x	n
CC(=O)c1ccc(OCC(O)CN2CCC(C)CC2)cc1 (stereo not given)	n	n	x	u	n
N#Cc1ccc(-c2cccnc2)nc1SCc1ccc(Cl)cc1Cl	n	n	u	u	n
Cc1ccc(CN2C3CCCC2CC(NC(=O)Nc2cccc(F)c2)C3)cc1 (stereo not given)	x	n	1.9µM	n	x
COc1ccc(CNC(=O)CCc2c(C)nc3c(c2C)c(=O)n(C)c(=O)n3C)cc1	n	x	x	x	n
O=C(NCC1(N2CCOCC2)CCCCC1)c1cccc(S(=O)(=O)N2CCc3ccccc3C2)c1	n	n	8.3µM	u	u
Cc1cccc(-c2c3c(=O)n(C)c(=O)n(C)c3c3c(C)nc4ccccc4n23)c1	n	x	x	x	n
Cc1cc(C(=O)N/N=C2\CC(=O)c3ccccc32)c(C)n1-c1ccc(F)cc1	u	n	4.7µM	2.3µM	n
COCc1c(C(=O)N2CCN(c3ncccn3)CC2)oc2ccccc12	x	n	n	u	x
CCN1CCc2c(sc(NC(=O)c3ccc(S(=O)(=O)N4CCOCC4)cc3)c2C(N)=O)C1	n	n	u	u	n
CCOc1ccc(NS(=O)(=O)c2ccc(NC(=S)NC(C)=O)cc2)cc1	n	n	u	3.7µM	n
CC(=O)Nc1cccc(-n2cc3c(c2-c2ccccc2Cl)c(=O)n(C)c(=O)n3C)c1	n	x	x	x	n
CCC(=O)NC(=S)Nc1cccc(Cl)c1N1CCCCC1	x	n	12µM	7.4µM	x
COc1cccc(-c2nc(-c3ccc(NC(=O)c4cccnc4)cc3)no2)c1	x	n	u	12µM	n
Cc1nn(-c2cccc(Cl)c2)nc1C(=O)Nc1cccc(C(=O)NC2CC2)c1	x	n	15µM	u	x
Cc1cc(C)n(C(=O)c2cc(F)c(F)cc2C)n1	x	n	n	n	x
COc1ccc(-c2ccc(OC)cc2)cc1	n	n	u	n	n
O=C(NC1CC2CCCC(C1)N2Cc1ccccc1)c1ccc([N+](=O)[O-])cc1 (stereo not given)	x	n	n	0.37µM	x
Fc1ccc(N2CCN(C(c3cccs3)c3nnnn3CCc3ccccc3)CC2)cc1 (stereo not given)	n	n	13µM	n	n
CC(C(=O)O)c1ccc2c(c1)Cc1cccnc1O2 (stereo not given)	x	x	n	1.5µM	x
CCCCSc1nc(C)cc(C)c1S(=O)(=O)c1ccccc1C	x	n	u	10µM	u
COc1cc(OC)c2ccc(=O)oc2c1C(CCN1CCCC(C)C1)c1ccc2c(c1)OCO2 (stereo not given)	n	n	9.28µM	10.4µM	u
COc1cccc(CN2C(=O)NC(C)(C3CCN(Cc4cccc(O)c4)CC3)C2=O)c1OC (stereo not given)	n	x	x	x	n
NS(=O)(=O)c1ccc(NC(=O)C2Cc3ccccc3N2C(=O)c2ccccc2)cc1 (stereo not given)	n	x	x	x	n
CC1=CC(=O)C2=C(C)CC(O)C3C(C)C(=O)OC3C12 (stereo not given)	x	n	n	13µM	n
CNC(=O)c1c(NC(=O)c2ccc(S(=O)(=O)N3CCCCC3C)cc2)sc2c1CCN(C)C2 (stereo not given)	x	n	u	10µM	x
CCN(CC)c1nn2c(=O)c(C(=O)NCCc3cccc(C)c3)cnc2s1	n	x	x	x	n
O=C(NCCc1ccccc1)C(=O)NCC(c1cccs1)S(=O)(=O)c1cccs1 (stereo not given)	n	x	x	x	n
Cc1ccc(C(=O)NC(C(=O)Nc2ccccc2)c2ccccc2)cc1 (stereo not given)	x	n	9.3µM	n	x
